Data reported in PubChem BioAssay (EPA / NIEHS).
Activity calls are given as the source filed them. The calls were made as follows: active = hit-call score of the fitted dose curve at least 0.9, where 1 is the maximum; inactive = score below 0.9.

Legend:
Conditions in all cases: mRNA level, 48 h; actives raise or lower the signal
[1] = read-out: flavin-containing dimethylaniline monooxygenases 3 (FMO3), FMO3 (gene 2328); test: LTEA_HepaRG_FMO3: Life Technologies and Expression Analysis (LTEA) Assay for flavin-containing dimethylaniline monooxygenases 3 (FMO3) using HepaRG (AID 2283453)
Summary of the method: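 Differentiated HepaRG cells in serum-free induction medium, exposed 48 h in duplicate to 8 half-log concentrations up to 100 uM in 0.5% DMSO. FMO3 mRNA by qRT-PCR, normalized to ACTB, GAPDH, POLR2A; bidirectional fit vs DMSO.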

[2] = read-out: Cytochrome P450 (CYP1A1), CYP1A1 (gene 1543); test: LTEA_HepaRG_CYP1A1: Life Technologies and Expression Analysis (LTEA) Assay for Cytochrome P450 (CYP1A1) using HepaRG (AID 2283454)
Summary of the method: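 Induction of CYP1A1 mRNA in a human hepatic cell line was measured 48 h after dosing, with 1 mM phenobarbital as induction positive control and 0.5% DMSO vehicle as baseline for bidirectional curve fitting.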

[3] = read-out: CFLAR gene, CFLAR (gene 8837); test: LTEA_HepaRG_CFLAR: Life Technologies and Expression Analysis (LTEA) Assay for CFLAR gene using HepaRG (AID 2283455)
Summary of the method: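 Differentiated HepaRG cells in serum-free induction medium were exposed 48 h in duplicate to eight half-log concentrations up to 100 uM in 0.5% DMSO; mRNA measured by TaqMan qRT-PCR, normalized to ACTB, GAPDH, POLR2A; bidirectional fitting versus DMSO.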

[4] = read-out: Forkhead box O1 (FOXO1), FOXO1 (gene 2308); test: LTEA_HepaRG_FOXO1: Life Technologies and Expression Analysis (LTEA) Assay for Forkhead box O1 (FOXO1) using HepaRG (AID 2283456)
Summary of the method: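 Differentiated HepaRG cells, in serum-free induction medium with 0.5% DMSO, exposed 48 h in duplicate to 8-point half-log series from 100 uM. FOXO1 mRNA measured by TaqMan qRT-PCR, normalized to ACTB, GAPDH, POLR2A; bidirectional fit versus DMSO.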

[5] = read-out: growth arrest and DNA damage 45 (GADD45A), GADD45A (gene 1647); test: LTEA_HepaRG_GADD45A: Life Technologies and Expression Analysis (LTEA) Assay for growth arrest and DNA damage 45 (GADD45A) using HepaRG (AID 2283458)
Summary of the method: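 Cells plated and cultured 48 h, switched to serum-free induction medium, then dosed for 48 h (100 uM top, half-log dilutions, 0.5% DMSO). RNA was isolated and transcript measured by Fluidigm qRT-PCR.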

[6] = read-out: Forkhead box O3 (FOXO3), FOXO3 (gene 2309); test: LTEA_HepaRG_FOXO3: Life Technologies and Expression Analysis (LTEA) Assay for Forkhead box O3 (FOXO3) using HepaRG (AID 2283459)
Summary of the method: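 Differentiated human HepaRG cells, 48 h post-plating, exposed in duplicate for 48 h in serum-free induction medium; 8-point half-log series from 100 uM in 0.5% DMSO. FOXO3 mRNA by TaqMan qRT-PCR, normalized to ACTB/GAPDH/POLR2A; bidirectional fit versus DMSO.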

[7] = read-out: ABC Transporter (ABCB1), ABCB1 (gene 5243); test: LTEA_HepaRG_ABCB1: Life Technologies and Expression Analysis (LTEA) Assay for ABC Transporter (ABCB1) using HepaRG (AID 2283460)
Summary of the method: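 HepaRG cells exposed in duplicate for 48 h in serum-free induction medium to eight half-log concentrations up to 100 uM in 0.5% DMSO. ABCB1 mRNA quantified by qRT-PCR, normalised to ACTB, GAPDH and POLR2A; fitted bidirectionally versus DMSO.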

[8] = read-out: growth arrest and DNA damage 45 (GADD45B), GADD45B (gene 4616); test: LTEA_HepaRG_GADD45B: Life Technologies and Expression Analysis (LTEA) Assay for growth arrest and DNA damage 45 (GADD45B) using HepaRG (AID 2283461)
Summary of the method: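 Values are bidirectional concentration-response fits against 0.5% DMSO controls. Underlying data: qRT-PCR mRNA levels in human HepaRG liver cells treated 48 h in serum-free induction medium, eight concentrations topping at 100 uM.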

[9] = read-out: ABC Transporter (ABCC3), ABCC3 (gene 8714); test: LTEA_HepaRG_ABCC3: Life Technologies and Expression Analysis (LTEA) Assay for ABC Transporter (ABCC3) using HepaRG (AID 2283462)
Summary of the method: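 Differentiated HepaRG liver cells receive test chemicals at eight concentrations (max 100 uM) for 48 h. Expression of ABCC3 is quantified by qRT-PCR against ACTB, GAPDH and POLR2A, and activity is fitted in both directions against the DMSO control.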

[10] = read-out: ABC Transporter (ABCB11), ABCB11 (gene 8647); test: LTEA_HepaRG_ABCB11: Life Technologies and Expression Analysis (LTEA) Assay for ABC Transporter (ABCB11) using HepaRG (AID 2283463)
Summary of the method: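 Differentiated human HepaRG cells in serum-free induction medium, dosed in duplicate for 48 h. Eight-point half-log series from 100 uM in 0.5% DMSO; ABCB11 mRNA by qRT-PCR, normalized to ACTB, GAPDH, POLR2A, fitted bidirectionally versus DMSO.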

[11] = read-out: ABC Transporter (ABCC2), ABCC2 (gene 1244); test: LTEA_HepaRG_ABCC2: Life Technologies and Expression Analysis (LTEA) Assay for ABC Transporter (ABCC2) using HepaRG (AID 2283464)
Summary of the method: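 Gene expression of ABCC2 was determined by qRT-PCR in HepaRG cells exposed 48 h to chemicals (highest 100 uM, half-log dilutions). Activity was fitted in both directions relative to 0.5% DMSO vehicle.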

[12] = read-out: Broad substrate specificity ATP-binding cassette transporter ABCG2 (Homo sapiens) (UniProt Q9UNQ0); test: LTEA_HepaRG_ABCG2: Life Technologies and Expression Analysis (LTEA) Assay for ABC Transporter (ABCG2) using HepaRG (AID 2283465)
Summary of the method: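 Differentiated HepaRG cells were exposed for 48 h in serum-free induction medium to 8 half-log concentrations, top 100 uM, in 0.5% DMSO. ABCG2 mRNA was measured by qRT-PCR, normalized to ACTB, GAPDH and POLR2A, with bidirectional fitting versus DMSO.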

[13] = read-out: ATP-citrate lyase (ACLY), ACLY (gene 47); test: LTEA_HepaRG_ACLY: Life Technologies and Expression Analysis (LTEA) Assay for ATP-citrate lyase (ACLY) using HepaRG (AID 2283466)
Summary of the method: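 Differentiated HepaRG cells exposed 48 h in serum-free induction medium to eight half-log concentrations up to 100 uM in 0.5% DMSO, duplicates. Transcript measured by Fluidigm TaqMan qRT-PCR, normalized to ACTB, GAPDH, POLR2A; bidirectional fit versus DMSO.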

[14] = read-out: Peroxisomal acyl-coenzyme A oxidase 1 (ACOX1) gene, ACOX1 (gene 51); test: LTEA_HepaRG_ACOX1: Life Technologies and Expression Analysis (LTEA) Assay for Peroxisomal acyl-coenzyme A oxidase 1 (ACOX1) gene using HepaRG (AID 2283467)
Summary of the method: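 HepaRG cells, plated 48 h then switched to serum-free induction medium, were exposed in duplicate for 48 h to 8-point half-log concentrations up to 100 uM in 0.5% DMSO. ACOX1 mRNA was measured by qRT-PCR, normalized to ACTB/GAPDH/POLR2A, and fitted bidirectionally versus DMSO.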

[15] = read-out: Alkaline Phosphatase, Placental (ALPP) gene, ALPP (gene 250); test: LTEA_HepaRG_ALPP: Life Technologies and Expression Analysis (LTEA) Assay for Alkaline Phosphatase, Placental (ALPP) gene using HepaRG (AID 2283468)
Summary of the method: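 Expression of ALPP was quantified by qRT-PCR against three housekeeping genes in human HepaRG cultures treated for 48 h with an eight-point concentration series up to 100 uM. Activity in either direction was fitted relative to 0.5% DMSO.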

[16] = read-out: Bcl-2 (BAD) gene, BAD (gene 572); test: LTEA_HepaRG_BAD: Life Technologies and Expression Analysis (LTEA) Assay for Bcl-2 (BAD) gene using HepaRG (AID 2283469)
Summary of the method: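 Differentiated HepaRG cells were exposed in duplicate in 0.5% DMSO for 48 h to eight-point half-log concentrations up to 100 uM. BAD mRNA was measured by Fluidigm TaqMan qRT-PCR, normalized to ACTB, GAPDH and POLR2A, and fitted bidirectionally against DMSO.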

[17] = read-out: Bcl-2 (BAX) gene, BAX (gene 581); test: LTEA_HepaRG_BAX: Life Technologies and Expression Analysis (LTEA) Assay for Bcl-2 (BAX) gene using HepaRG (AID 2283470)
Summary of the method: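 HepaRG (human liver), 48 h exposure, duplicate wells. 8-pt curve, half-log from 100 uM, 0.5% DMSO. BAX transcript by TaqMan qRT-PCR; ACTB/GAPDH/POLR2A normalization; gain or loss vs DMSO baseline.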

[18] = read-out: adenosine kinase (ADK) gene, ADK (gene 132); test: LTEA_HepaRG_ADK: Life Technologies and Expression Analysis (LTEA) Assay for adenosine kinase (ADK) gene using HepaRG (AID 2283471)
Summary of the method: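 Read-out is ADK transcript level measured by qRT-PCR and normalised to three housekeeping genes. Cells are human HepaRG, dosed for 48 h at up to 100 uM in 0.5% DMSO. Gain or loss of signal is fitted against DMSO controls.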

[19] = read-out: Alpha-fetoprotein (AFP) gene, AFP (gene 174); test: LTEA_HepaRG_AFP: Life Technologies and Expression Analysis (LTEA) Assay for Alpha-fetoprotein (AFP) gene using HepaRG (AID 2283472)
Summary of the method: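 HepaRG, single lot; 48 h post-plating -> serum-free induction medium; cpd 8-pt, 100 uM top, half-log, 0.5% DMSO, duplicate, 48 h. RNA -> qRT-PCR AFP, norm ACTB/GAPDH/POLR2A. Bidirectional fit vs DMSO.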

Measured: AC50

Broad substrate specificity ATP-binding cassette transporter ABCG2 (Homo sapiens), sequence (Q9UNQ0 whole entry, looked up): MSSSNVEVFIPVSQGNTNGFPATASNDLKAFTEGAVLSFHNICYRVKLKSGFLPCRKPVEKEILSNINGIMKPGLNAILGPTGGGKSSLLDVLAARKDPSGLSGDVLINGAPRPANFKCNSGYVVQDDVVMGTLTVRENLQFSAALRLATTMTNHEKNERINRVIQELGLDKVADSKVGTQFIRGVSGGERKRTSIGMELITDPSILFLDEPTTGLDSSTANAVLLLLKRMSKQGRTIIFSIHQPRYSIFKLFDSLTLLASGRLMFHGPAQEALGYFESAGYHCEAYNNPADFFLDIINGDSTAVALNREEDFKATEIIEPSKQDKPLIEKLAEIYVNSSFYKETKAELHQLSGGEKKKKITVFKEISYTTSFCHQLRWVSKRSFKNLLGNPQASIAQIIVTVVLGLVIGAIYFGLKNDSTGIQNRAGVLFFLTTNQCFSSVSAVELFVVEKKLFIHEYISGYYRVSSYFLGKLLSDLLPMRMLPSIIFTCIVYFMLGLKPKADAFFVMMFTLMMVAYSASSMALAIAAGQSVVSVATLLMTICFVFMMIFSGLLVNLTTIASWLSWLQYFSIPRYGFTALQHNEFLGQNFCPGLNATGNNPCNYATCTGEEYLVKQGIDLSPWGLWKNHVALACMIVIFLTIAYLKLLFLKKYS

CCOC(=O)c1ccc(O)cc1
inactive: all assays above

CCCCCCC(C)OC(=O)COc1nc(F)c(Cl)c(N)c1Cl (stereo not drawn)
inactive: all assays above

CCOC(=O)COc1cc(-n2ncc(C(F)(F)F)c(C)c2=O)c(F)cc1Cl
active: [2] 50 µM
inactive: all other assays above

C[C@]12C[C@H](O)[C@H]3[C@@H](CCC4=CC(=O)CC[C@@]43C)[C@@H]1CC[C@@H]2C(=O)CO
active: [2] 50 µM | [7] 70 µM | [11] 67.9 µM | [12] 50 µM
inactive: all other assays above

CCCN(CCC)c1c([N+](=O)[O-])cc(C(F)(F)F)c(N)c1[N+](=O)[O-]
active: [2] 9.51 µM | [6] 50 µM | [7] 18 µM | [10] 22 µM | [11] 25.4 µM | [19] 34.4 µM
inactive: all other assays above

C=CCOC(Cn1ccnc1)c1ccc(Cl)cc1Cl (stereo not drawn)
inactive: [6] | [7] | [13] | [16] | [18]
active: [1] 35.3 µM | [2] 12.1 µM | [3] 79.2 µM | [4] 78.1 µM | [5] 59.1 µM | [8] 91.3 µM | [9] 35.5 µM | [11] 37.9 µM | [12] 2.47 µM | [14] 45 µM | [15] 50 µM | [17] 33.9 µM | [19] 25.9 µM
